The whole screen tested about 350,000 compounds, of which about 7,000 (2%) were called active. Cut-off read from the data, not from the text of the source: active = activation above about 40%; inconclusive = no clear call, values can overlap the other calls; inactive = below that. What follows is part of a selection rich in actives, with near analogues and random picks from the rest.

The nature of this experiment: Bmi1 luciferase reporter increase in mESCs, primary screen, esBAF inhibitor project, mouse ES cells, Bmi1 luciferase knock-in, single point (AID 602393).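 Note: 0% = median of the plate's neutral control wells and 100% = double that signal; a rise in the Bmi1 reporter signal indicates esBAF inhibition.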 To be noted: 24 h, at 12.5 µM, stronger effect = higher value, 100% = twice the neutral-well signal.
`Cc1c(NC(=O)c2c([N+](=O)[O-])cnn2C)c(=O)n(-c2ccccc2)n1C`: the reporter increase was -3.74% (inactive).

As to `COc1ccc(/C=N/Nc2ccccc2C(=O)O)cc1`, the reporter increase was -28.7% (inactive).

As to `COc1ccc(-c2cc3ncccc3cn2)cc1`, the reporter increase was 10.9% (inactive).

As for `CCNC(=O)C[C@@H]1CC[C@H]2[C@@H](COC[C@@H](O)CN2C(=O)c2cc(Cl)cc(Cl)c2)O1`, the reporter increase is -3.54% (inactive).

For the molecule `Cc1ccc2[nH]c(=O)c(COC(=O)c3ccccn3)cc2c1`, the reporter increase was -2.11% (inactive).

Regarding `O=S(=O)(NCCOc1cccc2cccnc12)c1ccc(F)cc1`, the reporter increase is 11.1% (inactive).

For `O=C1c2ccccc2C(=O)N1CCOc1ccc(F)cc1`, the reporter increase is 60.3% (active).

In the case of `COc1ccc2nc(N3C(=O)C(O)=C(C(=O)c4ccco4)C3c3ccco3)sc2c1` (centres undefined), the reporter increase was -10.8% (inactive).

As to `Nc1ccc(N=Nc2ccccc2Cl)c(N)n1`, the reporter increase was 76% (active).

On to `O=C(NCCC1CCCCN1S(=O)(=O)c1ccccc1)C(=O)NCC1CCCO1` (centres undefined), for which the reporter increase is -3.85% (inactive).

In the case of `COCCNC(=O)C[C@@H]1C[C@@H]2c3cc(NC(=O)Nc4ccc(C(F)(F)F)cc4)ccc3O[C@@H]2[C@@H](CO)O1`, the reporter increase was -4.42% (inactive).

Consider `O=C(CN1CCOCC1)N[C@@H]1CC[C@@H](CCn2cc(C3CCCCC3)nn2)O[C@@H]1CO`, for which the reporter increase was -5.48% (inactive).

Turning to `CN1c2ccc(Br)cc2[C@H]2[C@H](CCN2S(=O)(=O)c2ccccc2)[C@@H]1CO`, the reporter increase is 1.11% (inactive).

`C[C@H]1CCCCO[C@H](CN(C)C(=O)Nc2ccc3c(c2)OCO3)[C@@H](C)CN([C@@H](C)CO)C(=O)c2cc(NC(=O)Nc3ccccc3)ccc2O1`: the reporter increase is 10.9% (inactive).

In the case of `C[C@@H]1CCCCO[C@@H](CN(C)Cc2ccncc2)[C@@H](C)CN([C@@H](C)CO)C(=O)c2cc(N(C)C)ccc2O1`, the reporter increase is 1.32% (inactive).

For the molecule `Cc1noc(C)c1NC(=O)Nc1ccc2c(c1)C(=O)N([C@@H](C)CO)C[C@H](C)[C@@H](CN(C)Cc1ccncc1)OCCCC[C@@H](C)O2`, the reporter increase was -7.33% (inactive).

In the case of `CC(C)Cc1ccc(-c2cc3nc(NCc4cccc(Cl)c4)ccn3n2)cc1`, the reporter increase is 79.4% (active).

With `CO[C@H]1CN(C)C(=O)c2ccc(NS(=O)(=O)c3cn(C)cn3)cc2OC[C@@H](C)N(C)C[C@@H]1C`, the reporter increase is -7.11% (inactive).

Take `Cc1ccccc1C(=O)NC(=S)NC1CC1`: the reporter increase was 19.1% (inactive).

As to `Cc1cccc(NC(=O)COc2ccc(Br)cc2C)n1`, the reporter increase is 35.7% (inactive).

Consider `S=C1NC(c2ccccc2)=NCN1c1ccc(Br)cc1`, for which the reporter increase is 30.7% (inactive).

Turning to `CCOC(=O)c1cc(-c2sc(NC(=O)c3ccccc3)nc2C)n(-c2ccc(Br)cc2)n1`, the reporter increase is 50.4% (active).

With `O=C(C[C@@H]1CC[C@H](NC(=O)Nc2cc(F)ccc2F)[C@H](CO)O1)NCc1ccncn1`, the reporter increase was 4.9% (inactive).

As to `CCn1nc(C)c(/C=N/NC(=O)Cc2ccc(Cl)cc2)c1C`, the reporter increase was 64.3% (active).

In the case of `C[C@@H](NC(=O)[C@@H]1[C@@H](CO)[C@@H]2Cn3c(ccc(C4=CCCCC4)c3=O)[C@@H]2N1C)c1ccccc1`, the reporter increase was 1.48% (inactive).

Turning to `COc1ccc(NC(=O)Nc2ccc3c(c2)C(=O)N([C@@H](C)CO)C[C@@H](C)[C@H](CN(C)C(=O)CCC(F)(F)F)OCCCC[C@@H](C)O3)cc1`, the reporter increase was 11% (inactive).

Turning to `CC(C)C#Cc1cnc2c(c1)C(=O)N([C@@H](C)CO)C[C@@H](C)[C@H](CN(C)C(=O)CCN1CCCCC1)O2`, the reporter increase was 0.29% (inactive).

In the case of `O=C(Nc1ccc2ccccc2c1[N+](=O)[O-])c1ccccc1`, the reporter increase was 114% (active).

`COc1cccc(NC(=O)N(C)C[C@H]2OCc3ccccc3-c3ccccc3C(=O)N([C@H](C)CO)C[C@@H]2C)c1`: the reporter increase was 4.73% (inactive).

As to `C[C@H](CO)N1C[C@H](C)[C@@H](CN(C)Cc2ccccc2C(F)(F)F)OCc2cn(nn2)CCCC1=O`, the reporter increase is -1.8% (inactive).

As for `C=CCn1c(SCn2nnc3ccccc3c2=O)nnc1-c1ccc(Cl)cc1`, the reporter increase was -8.46% (inactive).

In the case of `CCCn1c(C)cc(/C=C(\C#N)C(=O)OCC(=O)Nc2cc(OC)c(OC)c(OC)c2)c1C`, the reporter increase is 61.6% (active).

Regarding `CCc1ccc(NC(=O)Cn2ncn3c(cc4ccccc43)c2=O)cc1`, the reporter increase is -6.55% (inactive).

`COc1ccc2c(CC(=O)Nc3nnc(C4CC4)s3)coc2c1`: the reporter increase is 4.79% (inactive).

Turning to `CO[C@H]1CN(C)C(=O)c2cc(NC(=O)Nc3c(C)noc3C)ccc2OC[C@@H](C)N(CCC(F)(F)F)C[C@H]1C`, the reporter increase was -21.9% (inactive).

For the molecule `CCS(=O)(=O)N1[C@H](C#N)[C@H](c2ccc(-c3cccc(F)c3)cc2)[C@@H]1CO`, the reporter increase is 2.95% (inactive).

In the case of `CC(C)CC#Cc1cnc2c(c1)C(=O)N([C@@H](C)CO)C[C@H](C)[C@@H](CN(C)Cc1ccccc1C(=O)O)O2`, the reporter increase was -9.83% (inactive).

`CCc1ccc(NC(=O)Nc2ccncc2)cc1`: the reporter increase is 19.8% (inactive).

Turning to `Cc1ccc(N2CCN(/N=C/c3cccs3)CC2)cc1`, the reporter increase was 13.6% (inactive).

Consider `O=c1c2ccccc2nnn1CSc1nnnn1-c1ccccc1`, for which the reporter increase is 57.4% (active).

Take `C[C@@H]1CN([C@@H](C)CO)C(=O)c2cc(NS(=O)(=O)c3ccccc3)ccc2O[C@H]1CN(C)S(=O)(=O)c1ccc(Cl)cc1`: the reporter increase is 11.7% (inactive).

With `COCC(=O)Nc1ccc2c(c1)C(=O)N(C)[C@@H]1CC[C@@H](CC(=O)NCCCN(C)C)O[C@@H]1CO2`, the reporter increase was 12.8% (inactive).

In the case of `Brc1ccc2nc(-c3ccccc3)c(Cc3ccccc3)n2c1`, the reporter increase was 18% (inactive).

In the case of `O=C(Nc1cccc2ccccc12)c1onc2c1CCCC2`, the reporter increase is 68.2% (active).

With `COCC(=O)Nc1ccc2c(c1)C(=O)N(C)C[C@H](OC)[C@@H](C)CN(C(=O)Cc1cccnc1)[C@@H](C)CO2`, the reporter increase was -0.572% (inactive).

On to `Cc1ccc(Nc2nc(C)cc(C)c2C(N)=O)cc1`, for which the reporter increase is -0.241% (inactive).

As to `N#CC(=C1CCCC1)c1nc(-c2ccc(Cl)cc2)cs1`, the reporter increase was 58.5% (active).

For `CCCC(=O)Nc1ccc2c(c1)OC[C@H](C)N(S(=O)(=O)c1cn(C)cn1)C[C@@H](C)[C@H](OC)CN(C)C2=O`, the reporter increase is -1.9% (inactive).

For the molecule `CCOc1ccc(OCc2ccc(C(=O)Nc3cccc(C)n3)o2)cc1`, the reporter increase was 37.5% (inactive).

Turning to `Cc1cc(NC(=O)COn2nnc3ccccc32)no1`, the reporter increase is -6.87% (inactive).

For the molecule `Cc1ccc(OCc2cc(C(=O)N(C)CCc3ccccc3)no2)cc1C`, the reporter increase was 71.6% (active).

As to `O=C(COC(=O)c1ccc2c(c1)OCCO2)NCc1ccccc1Cl`, the reporter increase is -1.54% (inactive).

In the case of `O=C(Nc1ccc(Cl)cc1)c1csc([C@H]2C[C@H](O)[C@@H](CO)O2)n1`, the reporter increase is 67.4% (active).

On to `COc1ccc(Nc2oc(-c3ccccc3Cl)nc2C#N)cc1`, for which the reporter increase was 11.5% (inactive).
